# Results as given in PubChem BioAssay AID602281 (The Scripps Research Institute Molecular Screening Center, 2012).
# Out of some 360,000 compounds screened, about 2,900 (0.81%) were called active.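 How the source made its calls: active means inhibition above the mean inhibition across every tested compound plus 3 SD (cut at about 22% in these data); inactive means the rest.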 The full list was thinned out, with actives kept by preference.
# Biological target: Perilipin-5 (Homo sapiens) + 1-acylglycerol-3-phosphate O-acyltransferase ABHD5 (Homo sapiens) (UniProt Q00G26+Q8WTS1)
# Assay: ABHD5-PLIN5 interaction inhibitors, primary screen, cell lysate, split luciferase complementation, luminescence (AID 602281);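 further: 0% = DMSO only wells and the 100% control is not disclosed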
# Conditions: Split G. princeps luciferase complementation, 4 h, at 4 µM, active compounds read high
# Sequence of Perilipin-5 (Homo sapiens) + 1-acylglycerol-3-phosphate O-acyltransferase ABHD5 (Homo sapiens) (Q00G26 whole entry, looked up): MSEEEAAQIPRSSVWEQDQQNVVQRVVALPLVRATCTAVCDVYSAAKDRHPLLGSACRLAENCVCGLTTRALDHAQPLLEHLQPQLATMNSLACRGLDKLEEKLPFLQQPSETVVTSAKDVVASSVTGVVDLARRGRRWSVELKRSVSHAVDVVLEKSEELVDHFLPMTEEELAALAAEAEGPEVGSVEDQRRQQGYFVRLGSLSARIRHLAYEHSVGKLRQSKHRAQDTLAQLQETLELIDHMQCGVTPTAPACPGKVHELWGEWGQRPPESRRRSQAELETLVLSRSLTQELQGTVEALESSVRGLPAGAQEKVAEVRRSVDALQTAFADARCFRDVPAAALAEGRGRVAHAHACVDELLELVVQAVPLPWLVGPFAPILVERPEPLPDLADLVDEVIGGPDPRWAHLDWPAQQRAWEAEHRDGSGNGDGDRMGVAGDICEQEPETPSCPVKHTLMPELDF
# Sequence of Perilipin-5 (Homo sapiens) + 1-acylglycerol-3-phosphate O-acyltransferase ABHD5 (Homo sapiens) (Q8WTS1 whole entry, looked up): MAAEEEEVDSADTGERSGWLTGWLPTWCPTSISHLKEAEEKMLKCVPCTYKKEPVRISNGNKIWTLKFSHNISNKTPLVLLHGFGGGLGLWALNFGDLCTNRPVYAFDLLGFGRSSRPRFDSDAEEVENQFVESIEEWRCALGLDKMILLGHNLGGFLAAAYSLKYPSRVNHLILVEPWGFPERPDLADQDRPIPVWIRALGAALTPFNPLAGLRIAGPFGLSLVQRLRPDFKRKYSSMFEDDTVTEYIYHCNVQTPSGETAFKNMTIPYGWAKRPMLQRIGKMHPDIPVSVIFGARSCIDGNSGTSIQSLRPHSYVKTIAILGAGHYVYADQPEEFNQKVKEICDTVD
row,SMILES,inhibition
1,COc1ccc(N=Cc2c(O)n(C)c(=O)[nH]c2=O)cc1,-7.01% (inactive)
2,O=C(COC(=O)c1ccccc1)Nc1ccc(Cl)cc1C(=O)c1ccccc1,7.59% (inactive)
3,CCc1nnc(NS(=O)(=O)c2ccc(N=Cc3c(O)n(-c4ccccc4)c(=O)[nH]c3=O)cc2)s1,24.9% (active)
4,C=CCN1C(=O)NC(=O)/C(=C/c2ccc(OCC(=O)Nc3ccc(C)cc3)cc2)C1=O,15.7% (inactive)
5,Cc1ccc(-c2cc(C(=O)N3CCC4(CC3)OCCO4)no2)cc1,-2.79% (inactive)
6,C=CCN1C(=O)C2(C(C(=O)OCC)=C(N)Oc3c2c(=O)oc2ccccc32)c2ccccc21 (stereo not given),-7.25% (inactive)
7,CC(C)N(CC#CCC1(O)c2ccccc2-c2ccccc21)C(C)C,3.81% (inactive)
8,Cc1ccc(N2C(=O)NC(=O)C(CCc3ccncc3)(Cc3cccc(Cl)c3Cl)C2=O)cc1 (stereo not given),-2.62% (inactive)
9,CCC(=O)CC(c1ccc([N+](=O)[O-])cc1)c1c(O)c2ccccc2oc1=O (stereo not given),5.29% (inactive)
10,Cc1ccc(C)c(NC2=NCCCS2)c1,7.47% (inactive)
11,CCOC(=O)CNC(=O)N1Cc2cc(N3CCCCC3)ccc2-n2nncc2C1,5.92% (inactive)
12,O=c1[nH]c(=O)n(CCc2ccc(F)cc2)c(O)c1/C=N/N1CCCCC1,-2.89% (inactive)
13,N#Cc1ccc(Cn2cc(C(=O)c3ccco3)c3ccccc32)cc1,5.75% (inactive)
14,CCN1CC2C3CCC(C)(O3)C2C1 (stereo not given),4.06% (inactive)
15,COc1ccccc1N1CCN(C(CNC(=O)Oc2ccccc2)c2cccnc2)CC1 (stereo not given),0.85% (inactive)
16,O=c1[nH]c(=O)n(-c2ccc(F)cc2)c(O)c1C=NCCN1CCCCC1,-4.1% (inactive)
17,Cc1cccc(N2C(=O)NC(=O)/C(=C\c3cnn(-c4ccccc4)c3)C2=O)c1,55.1% (active)
18,Cc1ccc(S(=O)(=O)N(C)c2ccc(C(=O)NCC3(N(C)C)CCCCC3)cc2)cc1,0.68% (inactive)
19,Cc1ccc(Cn2c(C)c3cnn(CC(=O)N4CCC5(CC4)OCCO5)c(=O)c3c2C)cc1,9.7% (inactive)
20,CC1CCC(N(C)C2CCN(C)CC2)CC1 (stereo not given),-5.21% (inactive)
21,CCOC(=O)[C@]12Cc3ccccc3[C@H]1N(C1CCCCC1)C(=O)c1cc(OC)ccc12,39.6% (active)
22,CCOC(=O)[C@]12Cc3cc(OC)ccc3[C@H]1N(C(C)C)C(=O)c1ccccc12,14.9% (inactive)
23,CCc1cccc2c(C#N)cn(CC(=O)N3CCOCC3)c12,1.5% (inactive)
24,COc1ccc(CN2C(=O)NC(=O)/C(=C\c3ccc(OC)c(OC)c3OC)C2=O)cc1,23.3% (active)
25,CN(C)CC1Oc2ccccc2OC1(O)c1ccccc1 (stereo not given),46.5% (active)
